# CRFR2-BP ag = agonists of CRF-BP/CRF-R2 complex, primary screen, cell-based, HEK293, calcium dye fluorescence, uHTS | CRF-binding protein / CRF receptor 2 complex (human) | calcium dye fluorescence (FLIPR); percent of saturating CRF peptide response | activation, % at 13.2 µM | 350,000 compounds, 0.46% hits | AID 588473, 2011;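 active = activation of at least 50%, plus an integration ratio under a set limit after plate pattern correction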;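 also: plate controls were neutral control wells without compound for no effect and CRF at EC100 for full effect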
# cardiac RTF act = cardiac RTF calcium sensitivity activators, primary screen, biochemical, IANBD-TnC fluorescence, EC20 calcium; Troponin I, cardiac muscle (Homo sapiens) + Troponin T, cardiac muscle (Homo sapiens) + …; IANBD-labeled TnC RTF fluorescence at EC20 calcium; 0% EC20 calcium, 100% full calcium; activation, % at 7.2 µM; 340,000 compounds, 0.24% hits;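 active = activation above the mean over all tested compounds plus 3 SD, cut at about 30% in these data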;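 also: rise in fluorescence read as greater calcium sensitivity of cardiac thin filaments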
# Myeloid diff 2 = induction of myeloid progenitor differentiation, primary screen, cell-based, flow cytometry, MLPCN library | AID 624256, 2012 | 360,000 compounds, 1% hits | ER-HoxA9 myeloid progenitors, lysozyme-GFP differentiation | calls only at 10 µM;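 active = normalized GFP-positive differentiation at or above the plate's own cutoff, the solvent-only control mean plus 3 SD; inconclusive = no clear call, values can overlap the other calls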;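 also: cells exposed to compound for four days before flow analysis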
# Cardiac RTF inh = cardiac RTF calcium sensitivity inhibitors, primary screen, biochemical, IANBD-TnC fluorescence, EC70 calcium. Troponin I, cardiac muscle (Homo sapiens) + Troponin T, cardiac muscle (Homo sapiens) + …. IANBD-labeled cardiac RTF, Ca2+ fluorescence. inhibition, % at 7.15 µM. 340,000 compounds, 0.12% hits. AID 493244, 2011;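 active = inhibition above the mean inhibition of all tested compounds plus 3 SD, cut at about 17% in these data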;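 also: assay run at fixed EC70 calcium of 1.6 mM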
# CRFR2-BP antag = antagonists of CRF-BP/CRF-R2 complex, primary screen, cell-based, HEK293, calcium dye fluorescence, uHTS; CRF-induced calcium fluorescence; inhibition, % at 11.8 µM; 350,000 compounds, 0.59% hits;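 active = inhibition of the ligand-induced calcium signal above about 50% at the single tested concentration, limit read from the data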
# Myeloid diff CP1 = inducers of myeloid progenitor differentiation, confirmation, cell-based, GFP/Mac1 flow cytometry, cherry pick 01; shares compounds with Myeloid diff 2; ER-HoxA9 myeloid progenitors, GFP/Mac1 double-positive flow; calls only; 2,300 compounds, 2% hits;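 active = share of green or green-and-red cells above 9 and 9% in run 1 or 4 and 3% in run 2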
# GFP autofluor = counter-screen for myeloid differentiation promoters: compound fluorescence; shares compounds with Myeloid diff 2; ER-HoxA9 myeloid progenitors, no estrogen, GFP autofluorescence flow cytometry; vehicle wells 0%, positive control 100%; fluorescence response, % (no concentration beside the values); 2,300 compounds, 7.4% hits; AID 651707;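 active = over 5% cells positive for green fluorescent reporter, or over 2% positive for both it and APC stain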;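 also: range taken on the double positive population between DMSO and positive control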
# Numbers without * were called inactive; i = inactive; ? = inconclusive; nt = no result given; + = active, no number. In the library only some 2.2% were active in any assay of this set; here they are far more common.
SMILES,CRFR2-BP ag,cardiac RTF act,Myeloid diff 2,Cardiac RTF inh,CRFR2-BP antag,Myeloid diff CP1,GFP autofluor
COc1ccc(CCN2CN(S(=O)(=O)c3ccccc3)c3nc4ccccc4nc32)cc1,0,-4,i,12,-11,nt,nt
COc1nc(-c2ccccc2)nc(C)c1CC(=O)O,-1,2,i,12,6,i,0
CC[C@@]1(C(=O)OC)N[C@H](CN(C)S(=O)(=O)c2ccc(-c3ccccc3)cc2)[C@@H]2C(=O)N(C)C(=O)[C@@H]21,-1,1,i,-7,-2,i,0
O=C(CN1CCOCC1)Nc1nc(-c2ccc(Cl)cc2)cs1,-1,2,i,1,-5,nt,nt
CCC(C)/C(C)=N/NC(=O)c1ccc(CSc2nc3ccccc3s2)cc1 (stereo not drawn),2,-1,i,10,-13,i,6.1*
CCCCn1nc(NC(=O)COC)c2cc3cc(OC)ccc3nc21,3,4,i,-4,6,i,0
COC(=O)Nc1nncs1,-2,4,i,-2,0,nt,nt
O[C@@H]1CN(CC2CCCCC2)[C@@H](c2ccc(Cl)cc2)C[C@H]1n1cc(-c2ccc(F)cc2)nn1,0,nt,i,nt,-1,nt,nt
COC(=O)c1ccc(Nc2cc(C)nc3ccc(C)cc23)cc1,0,2,+,-6,-1,i,3
COc1cc2nc(CN(C)Cc3nc4ccccc4c(=O)[nH]3)[nH]c(=O)c2cc1OC,-2,-2,i,-8,4,i,0
Nc1ccc(C(=O)NC23CC4CC(CC(C4)C2)C3)cc1,0,-4,i,-15,0,nt,nt
N#Cc1ccccc1COC(=O)c1cccc(S(=O)(=O)N2CCCC2)c1,-1,0,i,2,-6,nt,nt
C#CCNCCS(=O)(=O)N(Cc1ccc(Br)cc1)[C@@H](C)C(=O)O,0,-6,i,-5,-5,nt,nt
CC(=O)Nc1ccc(S(=O)(=O)NCC2CCC(C(=O)NCCCN(C)Cc3ccccc3)CC2)cc1 (stereo not drawn),1,-4,i,1,-2,nt,nt
Cc1c(N(C)S(=O)(=O)c2ccc(Cl)c(C(=O)NCC(C)(C)N3CCOCC3)c2)c(=O)n(-c2ccccc2)n1C,1,-3,i,0,-4,nt,nt
CCOC(=O)c1ccc(NC(=S)N2CCC(O)CC2)cc1,-3,-7,i,-13,16,nt,nt
C=CCNC(=S)N1N=C(c2ccco2)CC1c1ccco1 (stereo not drawn),0,-3,i,-1,-9,i,0
NNC(=O)c1ccc(COc2ccc(Br)cc2)o1,0,-3,i,-1,3,i,0
O=C(COc1ccc(S(=O)(=O)N2CCOCC2)cc1Cl)N1CCCC1,-1,-1,i,-3,5,nt,nt
c1nc(C2CCCCC2)cc2cc3c(cc12)OCO3,1,-1,i,-3,-11,nt,nt
CCN(CC(=O)NCc1ccc(Cl)cc1)C(=O)CCC(=O)c1ccc(F)cc1,0,-3,+,-2,5,i,0
Fc1ccccc1N1CCN(C2CCCN(Cc3ccccc3C(F)(F)F)C2)CC1 (stereo not drawn),0,-3,+,-3,-17,i,0
CC(=O)Nc1ccc(S(=O)(=O)N2CCN(CC(O)COc3ccc4ccccc4c3)CC2)cc1 (stereo not drawn),2,4,i,-9,-17,i,0
Oc1ccccc1N=Cc1sc2ccccc2c1Cl,0,-7,+,-10,-32,i,0
Nc1ccc(N2CCN(c3ccc(F)cc3)CC2)cc1,3,-1,+,3,23,i,0
N#CC1C(=O)NC(=O)CC12CCCCC2 (stereo not drawn),-2,-7,i,7,-6,i,0
